In PubChem BioAssay AID651598 (Sanford-Burnham Center for Chemical Genomics, 2012):
Where “and” joins values, the source holds several entries; their conditions need not be identical. Equal entries are not always repeated.

Each compound was assayed against Apelin receptor (Homo sapiens) (UniProt P35414) (assay: APJ beta-arrestin recruitment blockade alongside CXCR6 – cell-based, DiscoveRx, panel, CHO-K1, counter-screen for CXCR6 antagonist project, SAR follow-up (AID 651598)). Settings: CHO-K1 PathHunter beta-arrestin luminescence, antagonist mode; run 3, at 80 µM (top of the series).
Apelin receptor (Homo sapiens), sequence (P35414 whole entry, looked up): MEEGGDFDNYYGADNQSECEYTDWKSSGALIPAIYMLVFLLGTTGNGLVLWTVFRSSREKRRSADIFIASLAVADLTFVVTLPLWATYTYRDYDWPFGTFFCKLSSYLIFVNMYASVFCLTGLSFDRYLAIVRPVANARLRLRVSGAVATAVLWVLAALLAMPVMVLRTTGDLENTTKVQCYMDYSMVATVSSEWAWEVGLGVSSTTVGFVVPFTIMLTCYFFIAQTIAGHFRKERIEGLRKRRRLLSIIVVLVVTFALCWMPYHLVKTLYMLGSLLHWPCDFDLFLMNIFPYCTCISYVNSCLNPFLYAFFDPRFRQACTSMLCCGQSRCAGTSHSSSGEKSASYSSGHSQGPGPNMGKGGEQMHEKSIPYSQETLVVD
In the case of `COc1cc(C(=O)NC2CC3CCCC(C2)N3CC(=O)Nc2ccccc2)cc(OC)c1OC` (stereo not drawn), the inhibition is reported as -24.7% and 10.7% and 13.8%. `COc1cc(C(=O)NC2CCN(CC(=O)Nc3ccccc3)CC2)cc(OC)c1OC` gave an inhibition of 19.7%. In the case of `COc1cc(C(=O)NC2CC3CCC(C2)N3CC(=O)Nc2ccccc2)cc(OC)c1OC` (stereo not drawn), the inhibition is reported as 2.29% and 12.1%.
